# Source: PubChem BioAssay
# In the library only some 15% were active in any assay of this set; here they are far more common.
# ELG1 DNA repair: ELG1-dependent DNA repair inhibition. hit rate 2.3% among 330,000. HEK293T ELG1-luciferase reporter, luminescence, 16 h; DNA damage induced by 5-fluorouridine. Potency, µM (highest dose often 46.1 µM), for the others: at the top dose activity change, negative = inhibition, actives largely listed as inhibitors. AID 504467; further: nearly all actives have a fitted effect of over 55% in size
#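 Cells (2,000 per well) received 5-fluorouridine plus test compound or DMSO and were incubated 16 hr at 37 °C, 5% CO2. Luciferase activity was read by luminescence 30 min after ONE-Glo addition; signal suppression marked inhibition of damage-induced ELG1 function.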
# VP16 counter: inhibits Gal4-VP16 luciferase reporter, ROR gamma counter-screen | Drosophila S2 Gal4-VP16 UAS-luciferase, luminescence, 20 h | hit rate 3.5% among 310,000 | AID 2546 | Potency, µM (series often up to 53.6 µM), for inactives: top-dose activity, negative = inhibition, hits mostly inhibitors;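 further: Gal4-VP16 expression switched on by copper sulfate through the metallothionein promoter; nearly all actives have a fitted effect of over 50% in size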
# 12-LOX inh: ALOX12 (human) lipoxygenase inhibition; AID 1671190; Potency, µM (titrated, usually from 108 µM), inactives show at the top dose activity change, negative = inhibition, hits mostly inhibitors; hit rate 1.1% among 580,000; purified 12hLO, xylenol orange hydroperoxide absorbance
# Target sequence (P18054 whole entry, looked up): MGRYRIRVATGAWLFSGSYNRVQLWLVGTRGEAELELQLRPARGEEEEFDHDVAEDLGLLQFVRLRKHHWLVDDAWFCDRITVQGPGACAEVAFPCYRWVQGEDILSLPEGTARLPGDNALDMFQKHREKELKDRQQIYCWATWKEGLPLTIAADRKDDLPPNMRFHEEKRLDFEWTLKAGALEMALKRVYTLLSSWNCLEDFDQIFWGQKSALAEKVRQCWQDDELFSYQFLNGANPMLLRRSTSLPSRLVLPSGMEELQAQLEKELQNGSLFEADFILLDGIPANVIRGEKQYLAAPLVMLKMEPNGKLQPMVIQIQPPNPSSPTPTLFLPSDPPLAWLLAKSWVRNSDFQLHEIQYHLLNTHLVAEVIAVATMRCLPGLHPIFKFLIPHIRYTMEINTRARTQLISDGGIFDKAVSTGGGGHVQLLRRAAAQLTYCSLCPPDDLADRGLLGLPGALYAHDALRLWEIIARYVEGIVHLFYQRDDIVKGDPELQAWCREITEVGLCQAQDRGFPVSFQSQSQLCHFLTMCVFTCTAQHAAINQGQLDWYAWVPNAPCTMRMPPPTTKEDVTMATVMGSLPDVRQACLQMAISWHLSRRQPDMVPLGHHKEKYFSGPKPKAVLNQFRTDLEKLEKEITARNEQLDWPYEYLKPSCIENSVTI
#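 Purified human 12hLO at 150 nM in 25 mM Hepes, 0.01% Triton X-100, pH 7.0, preincubated 15 min at room temperature with compound. Reaction started with 40 uM arachidonic acid, 30 min at room temperature. Hydroperoxide measured by Fe-xylenol orange, 573/405 nm absorbance ratio.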
# DT40 TDP1 CPT: growth inhibition of DT40 Tdp1-/-;hTDP1 cells with camptothecin (screen for TDP1 inhibitors); hit rate 12% among 420,000; AID 686979; chicken DT40 Tdp1-/-;hTDP1 cells + 20 nM CPT, ATP luminescence, 48 h; Potency, µM (top dose mostly 46.2 µM), inactives show at the highest dose activity change, negative = growth inhibition, actives largely listed as inhibitors; further: nearly all actives have a fitted effect of over 55% in size
#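 Chicken DT40 Tdp1-/- cells stably complemented with human TDP1 were seeded at 400 cells/well in medium containing 20 nM camptothecin, exposed to pin-transferred compounds, and grown at 37 °C for at least 48 hr. Viability was read as ATP luminescence.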
# DT40 TDP1 no CPT: qHTS for Inhibitors of human tyrosyl-DNA phosphodiesterase 1 (TDP1): qHTS in cells in absence of CPT; DT40 Tdp1-/- hTDP1 cells, no CPT, ATP luminescence, 48 h; Potency, µM (highest dose often 46.2 µM), for the others: at the top dose activity change, negative = growth inhibition, hits mostly inhibitors; hit rate 15% among 420,000; AID 686978, 2013; further: nearly all actives have a fitted effect of over 55% in size
#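 Cells were dispensed at 400 per well, compounds added by pin tool, plates incubated ≥48 hr at 37 °C, then CellTiter-Glo added for 30 min at room temperature before luminescence reading. Line: DT40 Tdp1-/- complemented with hTDP1; camptothecin omitted.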
# RORg inh: blocks mouse ROR gamma transcriptional activity; P51450; Drosophila S2 Gal4-RORgamma UAS-luciferase reporter, 20 h; Potency, µM (doses to about 53.6 µM), without a hit: at the highest dose activity change, negative = inhibition, hits mostly inhibitors; hit rate 5.4% among 310,000; AID 2551; further: nearly all actives have a fitted effect of over 60% in size
#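 Drosophila Schneider cells stably carrying a metallothionein-driven Gal4 DBD–ROR gamma fusion and a UAS-Photinus luciferase reporter were exposed to compound for 1 hr, then induced with copper sulfate (700 uM final) for 20 hr at ambient temperature before luminescence reading.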
# Starred values were filed as active, the others as inactive; ? = inconclusive; . = no result shown; [ ] = dose if it differs, or a comment. The call rests on the fitted dose curve; in most records, active means well fitted curve in the direction sought with a large enough effect; inconclusive means small, poorly fitted or top-dose-only effect, or another doubt; inactive means no such curve, though single readings can be large; an effect the other way counts as inactive or inconclusive. On the % scale 0 is the no-effect control and ±100 the full control effect; potency means the concentration at half of the fitted maximal effect.
SMILES,ELG1 DNA repair,VP16 counter,12-LOX inh,DT40 TDP1 CPT,DT40 TDP1 no CPT,RORg inh
COc1ccc(C(CNC(=O)COc2ccc(Cl)c(C)c2)N2CCOCC2)cc1 (stereo not drawn),.,.,-18%,21µM*,?,.
O=C(Cn1nc(C(=O)O)c2ccccc2c1=O)NCc1ccco1,2%,-3%,-22%,26µM*,?,7%
COc1ccc(CCN(Cc2ccccn2)C(=S)Nc2cccc(C)c2)cc1OC,?,-1%,14%,1%,-5%,10µM*
Cn1nc(C(=O)NNc2c(F)c(F)cc(F)c2F)c2ccccc2c1=O,-16%,3%,-5%,-16%,1.5µM*,15%
CN(C)C[C@H]1O[C@H](Cc2cc(-c3ccccc3)on2)CC[C@@H]1O,.,.,66%[176 µM],.,.,.
CSC(C)C(=O)Nc1cccc(I)c1 (stereo not drawn),.,.,25%,.,.,.
CC(=O)Nc1ccc(NC(=O)CCc2ncc(-c3ccc(Cl)cc3)o2)cc1,.,.,-76%,.,.,.
CCOCCCNC(=O)CSCc1nc(-c2ccc(OC)c(OC)c2)oc1C,.,.,14%,.,.,.
COc1ccccc1N1CCN(C(=O)c2cc(-c3ccc(Cl)cc3)on2)CC1,-10%,-11%,-9%,22µM*,?,35%
CC(CCc1ccccc1)NC(=O)N1CCN(S(=O)(=O)c2ccccc2C#N)CC1 (stereo not drawn),.,.,0%,.,.,.
CN1CCC(NC(=O)c2ccc3c(c2)n(Cc2ccc(F)cc2)c(=O)c2ccnn23)CC1,.,.,20µM*,.,.,.
Cc1cc(-c2ccc(S(=O)(=O)Nc3cccc(Cl)c3C)cc2)on1,.,.,-29%,6.5µM*,6.5µM*,.
COc1cc(-c2noc(C3CC(=O)N(c4cc(C)ccc4C)C3)n2)cc(OC)c1OC (stereo not drawn),.,.,-24%,18µM*,16µM*,.
N#Cc1ccccc1Oc1ccc(OCc2ccccc2)cc1,.,.,-23%,.,.,.
COc1ccc(S(=O)(=O)N2CCN(c3ccccc3)CC2)cc1OC,.,.,77%,9%,?,.
Cc1ccccc1NC(=S)N1CCN(c2ccccc2C)CC1,0%,5.6µM*,33%,?,?,2.8µM*
O=C(CSc1nc2nc[nH]c2c(=O)[nH]1)NCc1ccccc1,.,.,0.56µM*,.,.,.
CCCNC(=S)NNC(=O)c1cc(-c2cccnc2)nc2ccccc12,17%,-11%,237%,15%,3%,?
COC(=O)CCSc1cc(NCCCOC(C)=O)c([N+](=O)[O-])c2nonc12,.,.,.,5µM*,5µM*,.
COCC(=O)N1CCc2nc(C)nc(-c3ccc(OC)cc3)c2C1,.,.,43%[176 µM],.,.,.
Cc1cc(C(=O)N2CCN(Cc3ccccc3)CC2)c2ccccc2n1,.,.,29%,.,.,.
CC(=O)NC1C(=O)N(CCN2CCOCC2)c2ccc(Br)cc21 (stereo not drawn),2%,13%,32µM*,-18%,-15%,-13%
CCOC(=O)c1cnc(SCc2nc(N)nc(Nc3ccc(C)cc3)n2)nc1N,?,-1%,-2%,21µM*,?,18%
